PubChem BioAssay
Unmarked numbers belong to inactive results. For some of these results: Results with a measured potency or affinity are listed apart. Active and inactive are the calls of the source. Unless noted, the rule behind the calls is not given here.

Tests used:
[1] = antimalarial activity against Dd2 strain (AID 2302;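 active = growth inhibition above 50% at the single 2 µM test dose, taken to imply half-maximal potency below 2 µM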;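 note: 0% = DMSO untreated growth and 100% = chloroquine plus artemisinin killed control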); settings: P. falciparum Dd2 in RBCs, LDH growth readout, 72 h; at 2 µM; stronger effect = higher value
[2] = human hepatoma cell viability loss – ATP luminescence, cytotoxicity control for P. falciparum antimalarial project, primary screen (AID 2303;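 active = inhibition above 50%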;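 note: 0% = DMSO wells and 100% = digitonin-killed cells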); settings: HepG2 viability, 24-48 h, at 10 µM, stronger effect = higher value
[3] = target: L-lactate dehydrogenase (Plasmodium falciparum (isolate CDC / Honduras)) (UniProt Q27743); test: PfLDH activity inhibition – cell lysate, 3D7 strain, counter-screen for P. falciparum growth inhibition project (AID 2304);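 note: 0% = vehicle and 100% = reference inhibitor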; settings: P. falciparum 3D7 crude extract, LDH APAD/NBT absorbance; at 2 µM; stronger effect = higher value
[4] = inhibition of 3D7 malaria parasite growth – strain 3D7 (AID 2306);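 note: 0% = DMSO wells and 100% = chloroquine plus artemisinin control wells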; settings: P. falciparum 3D7 erythrocytic growth, LDH absorbance, 72 h; at 2 µM; stronger effect = higher value
[5] = target: Calcium-dependent protein kinase 1 (Plasmodium falciparum (isolate 3D7)) (UniProt P62344); test: PfCDPK1 kinase inhibitors, biochemical, TCAMS library (AID 1159585; cut-off not given, nearly all actives have IC50 up to about 0.98 µM;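 note: inhibitors leave more ATP so luminescence rises with inhibition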); settings: recombinant PfCDPK1, Kinase-Glo ATP depletion luminescence
[6] = target: Plasmodium falciparum protein kinase 6 (PK6, PF3D7_1337100) (UniProt Q8IDW1); test: PfPK6 kinase inhibitors, biochemical, TCAMS library (AID 1159586); settings: recombinant PfPK6, Kinase-Glo ATP depletion luminescence
[7] = target: Protein kinase 7 (PK7), Plasmodium falciparum 3D7 (PF3D7_0213400) (UniProt Q7YTF7); test: inhibition of Plasmodium PK7 catalytic activity – biochemical, TCAMS antimalarial set, Kinase-Glo luminescence (AID 1159587); settings: recombinant PfPK7, Kinase-Glo ATP depletion luminescence
[8] = target: Calcium-dependent protein kinase 4 (Plasmodium falciparum (isolate 3D7)) (UniProt Q8IBS5); test: PfCDPK4 kinase inhibitors, biochemical, TCAMS library (AID 1159588; cut-off not given, nearly all actives have IC50 up to about 0.91 µM); settings: recombinant PfCDPK4, Kinase-Glo ATP depletion luminescence
Sequence of Calcium-dependent protein kinase 4 (Plasmodium falciparum (isolate 3D7)) (Q8IBS5 whole entry, looked up): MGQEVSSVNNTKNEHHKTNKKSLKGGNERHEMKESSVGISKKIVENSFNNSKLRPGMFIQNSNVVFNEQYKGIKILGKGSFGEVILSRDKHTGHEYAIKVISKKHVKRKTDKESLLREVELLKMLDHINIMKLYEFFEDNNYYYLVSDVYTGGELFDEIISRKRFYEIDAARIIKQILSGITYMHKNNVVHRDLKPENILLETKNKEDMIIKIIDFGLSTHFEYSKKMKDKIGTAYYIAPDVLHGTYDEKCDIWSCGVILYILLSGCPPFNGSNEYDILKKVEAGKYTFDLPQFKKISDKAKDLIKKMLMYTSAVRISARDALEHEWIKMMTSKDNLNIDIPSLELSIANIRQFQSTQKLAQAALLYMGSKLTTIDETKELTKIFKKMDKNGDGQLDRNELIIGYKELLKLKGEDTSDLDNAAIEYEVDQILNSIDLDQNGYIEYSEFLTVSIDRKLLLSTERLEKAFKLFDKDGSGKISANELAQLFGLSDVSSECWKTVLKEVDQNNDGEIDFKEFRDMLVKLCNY

Sequence of Calcium-dependent protein kinase 1 (Plasmodium falciparum (isolate 3D7)) (P62344 whole entry, looked up): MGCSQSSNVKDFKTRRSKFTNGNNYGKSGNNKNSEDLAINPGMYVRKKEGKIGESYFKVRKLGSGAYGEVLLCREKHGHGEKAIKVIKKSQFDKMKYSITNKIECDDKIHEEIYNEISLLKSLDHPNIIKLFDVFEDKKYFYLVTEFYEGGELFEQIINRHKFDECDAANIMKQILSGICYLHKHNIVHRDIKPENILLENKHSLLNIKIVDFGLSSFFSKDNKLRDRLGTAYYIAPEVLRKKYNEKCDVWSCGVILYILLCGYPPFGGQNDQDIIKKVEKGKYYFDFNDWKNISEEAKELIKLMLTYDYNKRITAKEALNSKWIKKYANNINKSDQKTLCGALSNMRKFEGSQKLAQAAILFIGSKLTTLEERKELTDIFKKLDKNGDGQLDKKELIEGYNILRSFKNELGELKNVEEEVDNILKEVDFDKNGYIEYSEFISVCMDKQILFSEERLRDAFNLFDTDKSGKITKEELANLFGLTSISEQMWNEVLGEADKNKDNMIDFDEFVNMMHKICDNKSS
Sequence of Plasmodium falciparum protein kinase 6 (PK6, PF3D7_1337100) (Q8IDW1 1-305): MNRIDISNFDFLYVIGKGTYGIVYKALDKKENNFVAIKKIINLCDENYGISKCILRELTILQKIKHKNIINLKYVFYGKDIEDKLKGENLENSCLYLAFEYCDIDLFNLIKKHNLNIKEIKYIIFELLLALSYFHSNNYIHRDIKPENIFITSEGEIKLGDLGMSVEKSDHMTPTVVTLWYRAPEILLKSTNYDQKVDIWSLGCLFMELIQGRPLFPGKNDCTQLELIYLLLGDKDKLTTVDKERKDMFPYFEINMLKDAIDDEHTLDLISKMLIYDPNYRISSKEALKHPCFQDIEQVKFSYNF
Sequence of Protein kinase 7 (PK7), Plasmodium falciparum 3D7 (PF3D7_0213400) (Q7YTF7 1-343): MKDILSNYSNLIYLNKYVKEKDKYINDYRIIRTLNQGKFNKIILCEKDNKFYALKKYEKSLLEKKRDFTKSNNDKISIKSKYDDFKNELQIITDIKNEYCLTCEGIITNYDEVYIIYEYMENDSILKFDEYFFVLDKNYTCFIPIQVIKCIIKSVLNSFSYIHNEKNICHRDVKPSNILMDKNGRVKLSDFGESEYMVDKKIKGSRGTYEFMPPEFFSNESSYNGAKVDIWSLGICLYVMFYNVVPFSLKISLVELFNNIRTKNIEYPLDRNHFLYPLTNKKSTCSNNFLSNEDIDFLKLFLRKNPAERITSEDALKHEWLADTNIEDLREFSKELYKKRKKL
Sequence of L-lactate dehydrogenase (Plasmodium falciparum (isolate CDC / Honduras)) (Q27743 whole entry, looked up): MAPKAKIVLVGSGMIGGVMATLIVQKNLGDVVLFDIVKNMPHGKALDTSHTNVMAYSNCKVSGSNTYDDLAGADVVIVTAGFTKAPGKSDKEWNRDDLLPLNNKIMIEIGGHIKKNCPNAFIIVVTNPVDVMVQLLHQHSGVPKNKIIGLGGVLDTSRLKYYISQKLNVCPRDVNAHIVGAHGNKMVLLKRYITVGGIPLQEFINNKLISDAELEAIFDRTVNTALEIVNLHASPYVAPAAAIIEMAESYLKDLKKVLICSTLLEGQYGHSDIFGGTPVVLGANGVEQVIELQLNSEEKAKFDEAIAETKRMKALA

Structure (SMILES) | growth inhibition [1] | inhibition [2] [%] | inhibition [3] [%] | growth inhibition [4] | outcome [5] | outcome [6] | outcome [7] | outcome [8]
COc1ccccc1CN1CCC(NC(=O)c2ccc(-c3cccc(Cl)c3)s2)CC1 | 9% | 49 | -1 | 84% (active) | inactive | inactive | inactive | inactive
COCCn1c(-c2nc(-c3ccc(F)cc3)cnc2N)nc2ccccc21 | 98% (active) | 16 | -6 | 98% (active) | inactive | inactive | inactive | inactive
O=C(Nc1ccc(Cl)cc1)Nc1cccc(-c2ccc(-c3nc4ccccc4[nH]3)cc2)c1 | 6% | 19 | -3 | 87% (active) | inactive | inactive | inactive | inactive
C[C@@H]1CC[C@H](NC(=O)[C@H](CC2CCCC2)NC(=O)N2CCNCC2)C(=O)CN1S(=O)(=O)c1ccccn1 | 19% | 5 | -2 | 84% (active) | inactive | inactive | inactive | inactive
C[C@H]1CN(Cc2cccc(-c3cc(CNC(=O)c4cccc(CC5CCN(C)CC5)c4)ccc3F)c2)CCN1C | 99% (active) | 42 | 2 | 101% (active) | inactive | inactive | inactive | inactive
COc1cccc(CNC(=O)c2ccnc(-c3cccc(CN(C)C4CCN(C)CC4)c3)c2)c1 | 46% | 19 | -1 | 100% (active) | inactive | inactive | inactive | inactive
CCCCN1CCCN(Cc2cccc(NC(=O)c3ccc(-c4ccccc4)cc3)c2)CC1 | 8% | 19 | 5 | 92% (active) | inactive | inactive | inactive | inactive
CCCNc1ccc2nccc(CCN3CCC(NCc4ccc5c(c4)NC(=O)CS5)CC3)c2n1 | 17% | -2 | -5 | 94% (active) | inactive | inactive | inactive | inactive
Cc1cnc(C(=O)Nc2ccc3c(c2)CCCN(Cc2c[nH]c4cnccc24)C3)cn1 | 20% | 0 | -3 | 92% (active) | inactive | inactive | inactive | inactive
CCOC(=O)CNC(=O)c1cc(=O)c2ccccc2o1 | -4% | 22 | -4 | 99% (active) | inactive | inactive | inactive | inactive
CC1CC(NCCCNc2cc(=O)c3ccccc3[nH]2)c2c1cc(Cl)c(Cl)c2Cl (stereo not given) | 70% (active) | 1 | 3 | 98% (active) | inactive | inactive | inactive | inactive
Cc1cccc(CN2CCCC3(CCN(Cc4ccccc4O)C3)C2)c1 (stereo not given) | 76% (active) | 14 | -3 | 99% (active) | inactive | inactive | inactive | inactive
Cc1ccc(-n2cc(CNCCCn3ccnc3)c(-c3cccc(C)c3)n2)cc1 | 36% | 9 | -2 | 99% (active) | inactive | inactive | inactive | inactive
O=C(Nc1ccc(F)c([N+](=O)[O-])c1)Nc1cc(C(F)(F)F)ccc1Cl | 86% (active) | 5 | 0 | 101% (active) | inactive | inactive | inactive | inactive
CC(C)NCc1ccc(-c2ccc(CN3CCCC(c4ccccc4)C3)cc2)c(C(=O)NC2Cc3ccccc3C2)c1 (stereo not given) | 64% (active) | 41 | 3 | 96% (active) | inactive | inactive | inactive | inactive
COCCNCc1ccc(-c2ccc(CNC3CCN(Cc4ccccc4)CC3)cc2)cc1 | 61% (active) | 22 | -4 | 100% (active) | inactive | inactive | inactive | inactive
CCN(CCCN1CCCCC1)c1cc(C)nc(Nc2ccc(C)cc2C(F)(F)F)n1 | 35% | 23 | -2 | 101% (active) | inactive | inactive | inactive | inactive
NC(N)=Nc1nc(-c2cccc(NC(=O)C(F)(F)F)c2)cs1 | 24% | -4 | -2 | 94% (active) | inactive | inactive | inactive | inactive
O=C(NCCCCCN1CCC(c2c[nH]c3ccccc23)CC1)Nc1cccc(Br)c1 | -3% | 39 | 3 | 84% (active) | inactive | inactive | inactive | inactive
CC1CC(NCCCNc2cc(=O)c3ccccc3[nH]2)c2c(Cl)c(Cl)cc(Cl)c21 (stereo not given) | 52% (active) | 6 | 2 | 87% (active) | inactive | inactive | inactive | inactive
